Only some compounds are listed: those with a hit (about 19% of all), similar ones and a draw of the others.
KB-V1 MDR tox: KB-V1 MDR subline cytotoxicity; KB-V1 MDR cells viability, CellTiter-Glo, 72 h; Potency, µM (highest dose often 46.1 µM), most hits filed as cytotoxic; 3.4% of 400,000 active; note: nearly all actives have a fitted effect of over 60% in size
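KB-V1 MDR subline cells in DMEM (phenol-red free, 10% FBS) exposed to compounds in qHTS concentration series for 72 h at 37 degrees C. Viability read by CellTiter-Glo luminescence; concentration-effect curves fitted after normalization and correction.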
DT40 TDP1 CPT: DT40-hTDP1 cell growth loss with CPT; AID 686979; Potency, µM (highest dose often 46.2 µM), inactives show at the highest dose activity change, negative = growth inhibition, hits mostly inhibitors; chicken DT40 Tdp1-/-;hTDP1 cells + 20 nM CPT, ATP luminescence, 48 h; 12% of 420,000 active; note: nearly all actives have a fitted effect of over 55% in size
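Chicken DT40 Tdp1-/- cells complemented with human TDP1, 400 cells/well, exposed to compounds plus 20 nM camptothecin for at least 48 h at 37 C; viability read as ATP content by CellTiter-Glo luminescence.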
HT1080 IDH1KD tx: toxicity to HT-1080 IDH1 knockdown cells (counter line); HT-1080 IDH1 knockdown viability, ATP luminescence, 48 h; Potency, µM (doses to about 46.1 µM), for the others: at the highest dose activity, negative = toxicity, usual class: cytotoxic; 2% of 360,000 active;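 note: 0% = DMSO wells and -100% = cell-free medium wells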
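HT-1080-IDH1KD cells (IDH1 knocked down), 750/well in RPMI with 5% FBS, treated with compound 48 h at 37 degrees C. Viability by CellTiter-Glo luminescence, normalised to DMSO and no-cell wells; concentration-response curves classed.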
DT40 TDP1 no CPT: qHTS for Inhibitors of human tyrosyl-DNA phosphodiesterase 1 (TDP1): qHTS in cells in absence of CPT; DT40 Tdp1-/- hTDP1 cells, no CPT, ATP luminescence, 48 h; Potency, µM (titrated, usually from 46.2 µM), for inactives: top-dose activity change, negative = growth inhibition, actives largely listed as inhibitors; 15% of 420,000 active; AID 686978, 2013; note: nearly all actives have a fitted effect of over 55% in size
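Growth kinetics read by CellTiter-Glo luminescence after ≥48 hr at 37 °C. Cells: DT40 Tdp1-/- stably carrying human TDP1, 400 per well, compound exposure in the absence of CPT (DMSO vehicle).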
HT1080-NT tox: kills 2HG-producing HT-1080-NT fibrosarcoma cells. 1.6% of 360,000 active. HT-1080-NT fibrosarcoma viability, CellTiter-Glo ATP luminescence, 48 h. AID 686970. Potency, µM (top dose mostly 46.1 µM), inactives show at the top dose activity, negative = less viability, hits mostly cytotoxic;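 note: NT is the 2HG producing partner of a matched IDH1 knockdown line; 0% = DMSO-treated cells and -100% = media-only wells without cells; nearly all actives have a fitted effect of over 55% in size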
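Fibrosarcoma NT cells, 750 per well in 5% FBS RPMI, were exposed to compound for 48 hours. Viability: CellTiter-Glo luminescence.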
KB-3-1 tox: kills parental KB-3-1 adenocarcinoma cells; Potency, µM (doses to about 46.1 µM), most hits filed as cytotoxic; 1.4% of 400,000 active; AID 1347075; KB-3-1 viability, CellTiter-Glo ATP luminescence, 72 h; note: nearly all actives have a fitted effect of over 60% in size
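Luminescent ATP read-out (CellTiter-Glo) measures survival of drug-naive KB-3-1 cells after 72 h compound exposure at 37 °C. Titration series was screened from lowest to highest concentration, with DMSO vehicle plates as background controls.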
Active calls of the source: *; i = inactive; ? = inconclusive; . = no result shown; ! = a repeat was not active. Calls come from the whole dose curve; as a rule, active = well fitted curve in the direction sought with a large enough effect; inconclusive = small, poorly fitted or top-dose-only effect, or another doubt; inactive = no such curve, though single readings can be large; an effect the other way counts as inactive or inconclusive. Unless noted, % is set by controls: 0 for no effect and ±100 for the full control effect; potency is the fitted concentration of half-maximal effect.

SMILES	KB-V1 MDR tox	DT40 TDP1 CPT	HT1080 IDH1KD tx	DT40 TDP1 no CPT	HT1080-NT tox	KB-3-1 tox
Cc1cc(C)nc(N2CCCC(C(=O)Nc3ccc4nc(C)c(C)nc4c3)C2)n1 (stereo not drawn)	?	?	6%	13µM*	2%	i
CCCc1c(-c2cccc(Cl)c2)ncn1Cc1ccccc1OC	16µM*	5.8µM*	?	9.2µM*	?	?
CCOc1ccc(CCNC(=O)CS(=O)Cc2nc(-c3ccc(C)cc3)oc2C)cc1OCC (stereo not drawn)	i	16µM*!	-6%	?	-7%	i
Cc1c(C(=O)Nc2ccncc2)oc2ccccc12	i	21µM*	?	21µM*	-1%	i
CC(C)(C)OC(=O)C[C@H]1C/C=C\C[C@@H](CC(=O)N(CCO)Cc2ccccc2)C(=O)NC[C@H](c2ccccc2)OC1=O	i	21µM*	3%	15µM*	11%	i
CCN(C(=O)c1cc2c(=O)n(CC)c3ccccc3c2s1)c1cccc(C(F)(F)F)c1	i	9.2µM*	.	9.2µM*	.	i
COc1ccc(CCNC(=O)CCCn2nc(C)c3sc4ccccc4c3c2=O)c(OC)c1	i	23µM*	.	?	.	i
COc1ccc(Cc2noc(CN(C)Cc3ccc(-n4cccn4)cc3)n2)cc1OC	?	?	-3%	21µM*	-22%	?
O=C(Nc1ccccc1)c1cc(C2CCCCN2S(=O)(=O)c2ccc(F)cc2F)on1 (stereo not drawn)	i	-19%	-26%	?	-1%	i
Cc1ccc2c(COC(=O)C34CC5CC(CC(C5)C3)C4)cc(=O)oc2c1	i	?	21%	?	14%	i
COc1ccc(C=C(C(=O)c2ccccc2)c2ccccc2)cc1	?	?	-1%	?	-31%	?
COc1cc(-c2noc(-c3ccc(N4CCN(C)CC4)c([N+](=O)[O-])c3)n2)cc(OC)c1OC	i	3.3µM*	.	3.3µM*	.	i
CSc1cc(-c2ccccc2)n(Cc2ccc(Cl)cc2Cl)c(=O)c1C#N	i	18µM*	?	23µM*	24%	i
O=C(C1CCCN(S(=O)(=O)c2cccc3nonc23)C1)N1CCN(c2cccc(C(F)(F)F)c2)CC1 (stereo not drawn)	i	15µM*	.	12µM*	.	?
C=CCNC(=O)c1c(Br)cnn1-c1ccc(C)cc1	i	-26%	4%	-8%	5%	?
COc1cccc(-c2nn(-c3ccc(C)cc3)cc2C(=O)NCC(c2cccs2)N2CCOCC2)c1 (stereo not drawn)	i	?	-9%	?	-6%	i
Cc1cc(O)c(C(C[N+](=O)[O-])c2ccc(Cl)cc2Cl)c(=O)o1 (stereo not drawn)	i	18µM*	?	16µM*	?	i
Cc1ccc(CNC(=O)c2ccc(N3CCC4(CC3)CC(c3ccccc3)=NO4)c(NC(=O)c3ccco3)c2)cc1	i	?	5%	?	-1%	i
O=c1c(N2CCOCC2)c(N2CCOCC2)c1=O	i	-6%	-3%	-4%	5%	i
O=C(C1CC(=O)N(c2ccc3c(c2)OCCO3)C1)N1CCN(c2cccc(C(F)(F)F)c2)CC1 (stereo not drawn)	?	?	-28%	23µM*	-17%	?
COc1ccc(-n2cc(-c3ccccc3)[n+]3c2CCCCC3)cc1	i	5.8µM*	?	1.2µM*	?	?
Cc1ccccc1C(=O)NNC(=O)c1cccc(Br)c1	i	3%	11%	1%	13%	i
COc1ccc(NC(=O)COc2ccc(S(=O)(=O)NC3CCCCC3)cc2)cc1OC	i	?	.	21µM*	.	i
Cc1ccc(CCN2CC(C(=O)NCCCN3CCOCC3)CC2=O)cc1 (stereo not drawn)	i	-20%	12%	-4%	7%	i
